Pf growth 48h: inhibits P. falciparum growth in the first generation, 48 h | P. falciparum luciferase growth in erythrocytes, 48 h | Potency, µM (titrated, usually from 28.7 µM), inactives show top-dose activity change, negative = inhibition, hits mostly inhibitors | 310,000 compounds, 5.9% hits | AID 504832; note: potency is the fitted concentration of half-maximal effect; % is set by controls: 0 for no effect and ±100 for the full control effect
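Growth was read as firefly luciferase luminescence after a 48 h, 37 C, 5% CO2 exposure of compounds to reporter-bearing P. falciparum cultures (0.1% parasitemia, 2% hematocrit final) in Albumax-supplemented RPMI 1640.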
SARS PLpro yeast: blocks SARS-CoV papain-like protease in a yeast assay | Potency, µM (series often up to 32.9 µM), inactives show top-dose activity, positive = growth rescue, hits mostly activators | AID 485353 | 330,000 compounds, 0.19% hits | S. cerevisiae expressing SARS-CoV PLpro, growth rescue; calls by dose curve; note: potency is the fitted concentration of half-maximal effect; 0% is about no effect; nearly all actives have a fitted effect of over 55% in size
Pf growth 96h: P. falciparum growth inhibition at 96 hour, primary screen for plastid delayed-death inhibitors; P. falciparum luciferase reporter growth, 96 h; Potency, µM (titrated, usually from 28.7 µM), inactives show top-dose activity change, negative = inhibition, hits mostly inhibitors; 320,000 compounds, 6.9% hits; note: potency is the fitted concentration of half-maximal effect; % is set by controls: 0 for no effect and ±100 for the full control effect
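Parasite growth measured via integrated firefly luciferase reporter in P. falciparum. Infected erythrocytes at 2% hematocrit, 0.05% parasitemia final were treated 96 hours at 37 C under 5% CO2, and luminescence was read.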
NS1 function inh: inhibitors of influenza NS1 protein function; Potency, µM (highest dose often 46.1 µM), for inactives: at the top dose activity, positive = more growth; 270,000 compounds, 0.4% hits; AID 2326; calls by dose curve; note: potency is the fitted concentration of half-maximal effect; actives are rising curves; nearly all actives have a fitted effect of over 50% in size
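OD600 was taken as the measure of yeast growth restored by compound in an NS1-expressing S. cerevisiae strain. Cells had been washed out of glucose medium and diluted 1:100 into galactose -URA medium, pH 6.0.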
Shiga inhibitor: Shiga toxin inhibition. Vero cells, Shiga toxin protein synthesis inhibition reporter. inhibition, % at 38.7 µM. 290,000 compounds, 9.2% hits. AID 2315; in the data active = inhibition mostly above about 28%, no sharp cut-off; inactive = mostly below about 43%; note: 0% is about no effect
CHX counter: counter-screen hit for Shiga toxin inhibitors, cycloheximide. AID 2314. 300,000 compounds, 12% hits. max response, %. cell reporter, cycloheximide protein synthesis inhibition counterscreen; in the data active = max response mostly above about 13%, no sharp cut-off; inactive = mostly below about 14%; note: read at 38.3 µM for the half of the compounds with a filed dose; 0% is about no effect
* marks the source's active call; other numbers are inactive results; [ ] = another dose, or the depositor's remark. Rows were chosen to be rich in hits. Some 21% of all compounds tested hit in one or more screens of this group. Unless noted, calls come from the whole dose curve; as a rule, active = well fitted inhibition curve with a large enough effect; inconclusive = small, poorly fitted or top-dose-only effect, or another doubt; inactive = no such curve, though single readings can be large or run the other way.

`CCOc1ccc(NC(=O)c2ccc3c(SCC(=O)O)c4c(nc3c2)CCCC4)cc1` gave Pf growth 48h -13%, SARS PLpro yeast -4%, Pf growth 96h 0%, Shiga inhibitor -16 and CHX counter 5.
For COc1ccc(/C=N/NC(=O)C(C)n2cnc3ccccc3c2=O)cc1OC (stereo not drawn) the results were Pf growth 48h -4%, SARS PLpro yeast 5%, Pf growth 96h 291%, NS1 function inh 17%, Shiga inhibitor -9 and CHX counter -4.
For COc1cc(Cl)c(C)cc1NC(=O)c1ccc2c(SCC(=O)O)c3c(nc2c1)CCCC3 the results were Pf growth 48h inconclusive, SARS PLpro yeast -1%, Pf growth 96h 32%, Shiga inhibitor 18 and CHX counter -3.
COc1ccccc1CCC(=O)Nc1nc2ccccc2[nH]1 was read as Pf growth 48h 85%, SARS PLpro yeast 3%, NS1 function inh -5%, Shiga inhibitor 69* and CHX counter 40*.
For CCOc1ccc2[nH]c(=O)c(CN(Cc3ccco3)C(CC)c3nnnn3Cc3ccccc3)cc2c1 (stereo not drawn) the results were Pf growth 48h 5.9µM*, SARS PLpro yeast 2%, Pf growth 96h inconclusive, NS1 function inh -1%, Shiga inhibitor 24 and CHX counter 1.
Screening CCc1ccc2nc(NC(=O)CSCc3c(C)noc3C)sc2c1 returned Pf growth 48h 2%, SARS PLpro yeast 5%, Pf growth 96h 30%, NS1 function inh -15%, Shiga inhibitor 68* and CHX counter 21*.
`CSc1nnc2c(n1)c(C)nn2-c1cccc(C)c1` gave Pf growth 48h 84%, SARS PLpro yeast -8%, Pf growth 96h 56%, NS1 function inh -2%, Shiga inhibitor 36* and CHX counter 20*.
CCC(=O)Nc1cc(C(=O)OC(C(=O)c2ccc(C)c(C)c2)c2ccccc2)ccc1C (stereo not drawn) was read as Pf growth 48h 12µM*, SARS PLpro yeast -29%, Pf growth 96h 1.7µM*, NS1 function inh 4%, Shiga inhibitor -18 and CHX counter 3.
`CCN(CC)C1CCN(C(=O)c2cc(COc3ccccc3SC)on2)C1` (stereo not drawn) gave Pf growth 48h 14%, SARS PLpro yeast -6%, Pf growth 96h 7%, NS1 function inh -11%, Shiga inhibitor -4 and CHX counter 0.
Screening CCOC(=O)c1cn(CC2CC2)c2cc(F)c(F)cc2c1=O returned Pf growth 48h -18%, SARS PLpro yeast -1%, Pf growth 96h inconclusive, NS1 function inh 4%, Shiga inhibitor 7 and CHX counter -2.
CN(Cc1ccon1)C(=O)CC1C(=O)NCCN1CC(C)(C)C (stereo not drawn) was read as Pf growth 48h 3%, SARS PLpro yeast -2%, Pf growth 96h -29%, NS1 function inh 2%, Shiga inhibitor -11 and CHX counter -4.
CCCCC(CC)C(=O)Nc1cc(C(=O)NCCC)ccc1N1CCC2(CC1)CC(c1cccc(Br)c1)=NO2 (stereo not drawn) was read as Pf growth 48h 3.7µM*, SARS PLpro yeast -2% and Pf growth 96h 2.6µM*.
O=C(Nc1ccc(F)cc1)c1ccc(Br)c(S(=O)(=O)N2CCOCC2)c1 was read as Pf growth 48h inconclusive, SARS PLpro yeast -1%, Pf growth 96h 4%, NS1 function inh -6%, Shiga inhibitor 28 and CHX counter 8.
CCN(CC)CCC(=O)N1c2ccccc2CCc2ccc(NC(=O)OC(C)C)cc21 was read as Pf growth 48h inconclusive, SARS PLpro yeast -1%, Pf growth 96h inconclusive, NS1 function inh 2%, Shiga inhibitor 2 and CHX counter -1.
O=C1c2ccccc2-c2cc([N+](=O)[O-])c([N+](=O)[O-])cc21 was read as NS1 function inh -38%.
For COc1ccccc1N1CCN(C(=O)/C=C/c2ccco2)CC1 the results were Pf growth 48h 4%, SARS PLpro yeast -5%, Pf growth 96h -20%, NS1 function inh 4%, Shiga inhibitor 37* and CHX counter 28*.
Screening CC(=O)Nc1ccccc1OCc1nnc(-c2cccs2)o1 returned Pf growth 48h 84%, SARS PLpro yeast -2%, Pf growth 96h 2%, NS1 function inh -7%, Shiga inhibitor 21 and CHX counter 7.
O=C(COC(=O)c1cccnc1Cl)c1ccc(OC(F)F)cc1 was read as Pf growth 48h 18%, SARS PLpro yeast 1%, Pf growth 96h 26%, Shiga inhibitor -11 and CHX counter 11.
Screening COc1ccc(N(CC(=O)NCCSc2ccccc2)S(=O)(=O)c2ccccc2)cc1OC returned Pf growth 48h 3%, SARS PLpro yeast 1%, Pf growth 96h 35%, NS1 function inh 0%, Shiga inhibitor 6 and CHX counter -4.
Cc1cc2nc(-c3ccc(SCC(=O)N4CCOCC4)nc3)[nH]c2cc1C was read as Pf growth 48h -89%, SARS PLpro yeast -2%, Pf growth 96h 17%, NS1 function inh 2%, Shiga inhibitor 70* and CHX counter 33*.
CCN(CC)C(=O)CSc1n[nH]c(=O)n1CCc1ccccc1 was read as Pf growth 48h -2%, SARS PLpro yeast 1%, Pf growth 96h 0%, NS1 function inh -3%, Shiga inhibitor -1 and CHX counter -5.
Cc1cc(NC(=O)CSCC(=O)Nc2ccccc2N2CCCCC2)no1 was read as Pf growth 48h 13µM*, SARS PLpro yeast -3% and Pf growth 96h inconclusive.
For Oc1ccc(-c2n[nH]c(=S)n2-c2ccc3c(c2)OCCO3)cc1 the results were Pf growth 48h -13%, SARS PLpro yeast 24%, Pf growth 96h inconclusive, NS1 function inh 16%, Shiga inhibitor 59* and CHX counter 37*.
For CCN(CC)c1nc(C)nc2c1cnn2CCc1ccccc1 the results were Pf growth 48h 14%, SARS PLpro yeast -2%, NS1 function inh -11%, Shiga inhibitor 173* and CHX counter 49*.
CC(O)C(N)C(=O)O (stereo not drawn) was read as Pf growth 48h -9% and Pf growth 96h 0%.
O=C(NCC1CCCC(CNC(=O)Nc2ccc(Cl)cn2)C1)Nc1ccc(Cl)cn1 (stereo not drawn) was read as Pf growth 48h inconclusive, SARS PLpro yeast 0%, Pf growth 96h inconclusive, NS1 function inh 23%, Shiga inhibitor 37 and CHX counter 9.
Screening Cc1cc(C)c2nc(NC(=O)[C@@H](NC(=O)c3cccc(S(=O)(=O)N4CCOCC4)c3)C(C)C)sc2c1 returned Pf growth 48h 9.3µM*, SARS PLpro yeast 1%, Pf growth 96h 6.6µM*, NS1 function inh 6%, Shiga inhibitor 64* and CHX counter 32*.
`CCS(=O)(=O)Nc1cccc(-c2nc3cccnc3s2)c1C` gave Pf growth 48h 55%, SARS PLpro yeast 0%, Pf growth 96h 57%, NS1 function inh -13%, Shiga inhibitor 73* and CHX counter 30*.

Assay outcomes: PubChem BioAssay, National Center for Advancing Translational Sciences (NCATS)
